This note sets out measurements from publication PMC4336329 (PLoS ONE, 2015).

The structures appear in SMILES notation. Hit rate of the full screen: of about 310,000 compounds, about 14,000 (4.5%) showed an effect of 50% or more. Effects have a minus sign here. The entries come from a sample that favours strong results as a whole.
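Note: peak tail current of the secondary pulse compared with the same well before compound.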

In the assay the target is human ether-à-go-go-related gene (hERG) potassium channel (human, UniProt Q12809). Briefly: primary screen, population patch clamp on CHO cells stably expressing hERG; higher = less effect of the substance.
Sequence of human ether-à-go-go-related gene (hERG) potassium channel (Q12809 whole entry, looked up): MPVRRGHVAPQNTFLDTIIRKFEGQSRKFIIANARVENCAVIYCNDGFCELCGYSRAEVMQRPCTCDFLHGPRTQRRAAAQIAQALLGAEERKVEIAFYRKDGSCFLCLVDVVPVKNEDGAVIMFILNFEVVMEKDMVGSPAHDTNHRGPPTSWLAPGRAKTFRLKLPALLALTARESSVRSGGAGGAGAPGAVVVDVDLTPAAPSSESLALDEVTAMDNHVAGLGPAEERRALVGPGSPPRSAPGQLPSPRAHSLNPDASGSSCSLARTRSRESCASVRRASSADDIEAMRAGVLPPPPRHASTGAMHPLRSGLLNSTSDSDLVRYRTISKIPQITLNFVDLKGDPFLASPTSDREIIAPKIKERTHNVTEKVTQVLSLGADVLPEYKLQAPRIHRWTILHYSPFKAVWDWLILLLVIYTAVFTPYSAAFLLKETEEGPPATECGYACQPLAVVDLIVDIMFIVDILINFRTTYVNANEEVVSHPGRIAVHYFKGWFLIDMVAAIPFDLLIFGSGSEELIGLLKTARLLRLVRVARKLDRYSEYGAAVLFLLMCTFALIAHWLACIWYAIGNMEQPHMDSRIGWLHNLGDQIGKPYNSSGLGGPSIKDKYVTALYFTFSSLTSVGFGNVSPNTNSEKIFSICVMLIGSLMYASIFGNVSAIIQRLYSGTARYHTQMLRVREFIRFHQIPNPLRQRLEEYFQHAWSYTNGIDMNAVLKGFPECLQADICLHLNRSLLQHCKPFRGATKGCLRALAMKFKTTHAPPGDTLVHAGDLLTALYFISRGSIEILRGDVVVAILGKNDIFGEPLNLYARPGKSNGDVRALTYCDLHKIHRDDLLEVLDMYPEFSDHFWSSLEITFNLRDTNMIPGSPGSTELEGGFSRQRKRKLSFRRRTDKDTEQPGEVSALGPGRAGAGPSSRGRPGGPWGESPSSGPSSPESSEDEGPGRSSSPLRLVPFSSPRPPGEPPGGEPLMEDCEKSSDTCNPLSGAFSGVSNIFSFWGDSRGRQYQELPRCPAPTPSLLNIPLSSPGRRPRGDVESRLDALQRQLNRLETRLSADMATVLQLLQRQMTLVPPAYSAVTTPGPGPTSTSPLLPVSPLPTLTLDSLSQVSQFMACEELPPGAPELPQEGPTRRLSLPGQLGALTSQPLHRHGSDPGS
With `CCN(C(=O)C1CCCN1S(=O)(=O)c1ccc2c(c1)n(C)c(=O)c(=O)n2C)c1ccccc1` (centres unmarked), the “hERG current change (%, negative = inhibition) at 10uM” value was -3.32%.

In the case of `O=[N+]([O-])c1ccc(Cc2ccncc2)cc1`, the “hERG current change (%, negative = inhibition) at 10uM” value is reported as -26.9%.

For `Cc1cc(C)n(C(=O)CNC(=O)c2ccco2)n1`, the “hERG current change (%, negative = inhibition) at 10uM” value worked out at 11.9%.

On to `COCCNc1oc(-c2ccc(C)cc2)nc1C#N`, for which the “hERG current change (%, negative = inhibition) at 10uM” value turned out to be 8.26%.

Take `CCCNC(=O)C1CC2Cn3c(nc4ccccc43)C2N1C` (centres unmarked): the “hERG current change (%, negative = inhibition) at 10uM” value is 12.8%.

As to `CC(CNC(=O)c1ccc(N)cc1)NC(=O)c1ccc(N)cc1` (centres unmarked), the “hERG current change (%, negative = inhibition) at 10uM” value was found to be 9.03%.

In the case of `COc1ccc(C2CC(c3ccc(F)cc3)n3nc(NS(C)(=O)=O)nc3N2)cc1` (centres unmarked), the “hERG current change (%, negative = inhibition) at 10uM” value is 8.06%.

For `CCOC(=O)c1sc(=S)n(-c2ccccc2Cl)c1C`, the “hERG current change (%, negative = inhibition) at 10uM” value is recorded as -13.8%.

For the compound `COCCNc1nc(-c2ccc(OC)cc2)c(-c2ccc(OC)cc2)s1`, the “hERG current change (%, negative = inhibition) at 10uM” value was 15.3%.

As to `CCC(=O)N(Cc1cc2ccc(C)cc2n2nnnc12)C1CCCCC1`, the “hERG current change (%, negative = inhibition) at 10uM” value is -32.3%.

Turning to `O=C(CSc1nnc2ccc(-c3ccncc3)nn12)Nc1ccc(F)cc1`, the “hERG current change (%, negative = inhibition) at 10uM” value was -63.2%.

As to `CCOC(=O)C1CCCN(S(=O)(=O)c2ccc3c4c2CC(=O)N4CC(C)S3)C1` (centres unmarked), the “hERG current change (%, negative = inhibition) at 10uM” value was found to be -0.356%.

With `CCN(CC)Cc1c(C(=O)N/N=C/c2ccncc2)nnn1-c1nonc1N`, the “hERG current change (%, negative = inhibition) at 10uM” value was -55.9%.

Regarding `O=C(O)/C=C/c1ccc([N+](=O)[O-])o1`, the “hERG current change (%, negative = inhibition) at 10uM” value came to 22.2%.

Take `Cc1cc(C)c(S(=O)(=O)N2CCOC2CNC(=O)C(=O)NCCN(C)C)c(C)c1` (centres unmarked): the “hERG current change (%, negative = inhibition) at 10uM” value is reported as 13.1%.

Take `Cc1c(C(=O)NCC2CCCO2)sc2nc(-c3ccc(F)cc3)cn12` (centres unmarked): the “hERG current change (%, negative = inhibition) at 10uM” value was determined as -29.7%.

`COc1ccc(S(=O)(=O)Nc2cc(C(C)C)c(O)cc2C)cc1`: the “hERG current change (%, negative = inhibition) at 10uM” value was found to be -2.38%.

In the case of `S=C(NC1CC1)N1CCN(c2ccc(Cl)cc2)CC1`, the “hERG current change (%, negative = inhibition) at 10uM” value is given as 1.76%.

`CC(Cc1cccs1)NC(=S)Nc1ccc(Cl)cc1` (centres unmarked): the “hERG current change (%, negative = inhibition) at 10uM” value turned out to be 14.6%.

For the compound `Cc1ccc2nc(N3CCC(C(=O)O)CC3)nc(-c3ccccc3)c2c1`, the “hERG current change (%, negative = inhibition) at 10uM” value was -1.95%.

As to `COc1ccccc1N1CCN(C(=O)CN2C(=O)C3CCCCC3C2=O)CC1` (centres unmarked), the “hERG current change (%, negative = inhibition) at 10uM” value amounted to 22.7%.

With `CC1=C(C(=O)Nc2ccccn2)C(c2ccc(N(C)C)cc2)n2ncnc2N1` (centres unmarked), the “hERG current change (%, negative = inhibition) at 10uM” value was -62.7%.

As to `O=C(NCCN1CCN(C(=O)c2ccc(Br)cc2)CC1)c1ccc(Br)cc1`, the “hERG current change (%, negative = inhibition) at 10uM” value is reported as -71.3%.

As to `Cc1c(NC(=O)CN2C(=O)c3cccc4cccc2c34)c(=O)n(-c2ccccc2)n1C`, the “hERG current change (%, negative = inhibition) at 10uM” value was 4.55%.

For `COC(=O)C1=C(C)Nc2c(c(=O)n(C)c(=O)n2C)C1c1cccnc1` (centres unmarked), the “hERG current change (%, negative = inhibition) at 10uM” value is -2.61%.

For the compound `CCCOc1ccc(C(=O)CCC(=O)OCC(=O)Nc2ccc(Oc3ccccc3)cc2)cc1`, the “hERG current change (%, negative = inhibition) at 10uM” value is recorded as -13.3%.

For the compound `O=C(NN1C(=O)c2ccccc2NC1c1ccc([N+](=O)[O-])o1)c1ccc([N+](=O)[O-])cc1` (centres unmarked), the “hERG current change (%, negative = inhibition) at 10uM” value is -65.5%.

Turning to `COc1ccc(C(=O)NCC(=O)OCC(=O)c2ccc3c(c2)NC(=O)CO3)cc1OC`, the “hERG current change (%, negative = inhibition) at 10uM” value turned out to be -22%.

In the case of `COc1ccc(Cl)cc1NC(=O)C1(c2cccs2)CCOCC1`, the “hERG current change (%, negative = inhibition) at 10uM” value was determined as -17.8%.

On to `CSc1nsc(SC)c1NC(=O)N1CCCCC1`, for which the “hERG current change (%, negative = inhibition) at 10uM” value was determined as 2.74%.

Turning to `CCc1ccc(NC(=O)Nc2cc(C(=O)O)ccc2N2CC3CC(C2)c2cccc(=O)n2C3)cc1` (centres unmarked), the “hERG current change (%, negative = inhibition) at 10uM” value is 20.4%.

As for `CC1CCCN(CCOc2cccc(Oc3ccccc3)c2)C1.O=C(O)C(=O)O` (centres unmarked), the “hERG current change (%, negative = inhibition) at 10uM” value is listed as -64.7%.

On to `O=C(c1ccc(C#Cc2ccccc2)o1)N1CCN(c2ccccn2)CC1`, for which the “hERG current change (%, negative = inhibition) at 10uM” value is -6.76%.

In the case of `CC(C(=O)NCc1ccc(Cl)cc1)n1cccc1C(=O)c1ccccc1` (centres unmarked), the “hERG current change (%, negative = inhibition) at 10uM” value is recorded as -21.4%.

With `O=C1N/C(=C\c2ccc(O)cc2)C(=O)c2ccccc21`, the “hERG current change (%, negative = inhibition) at 10uM” value is listed as -1.53%.

On to `OC(C#CCN1CCCC1)c1ccccc1` (centres unmarked), for which the “hERG current change (%, negative = inhibition) at 10uM” value is on record as -2.28%.

For the compound `CS(=O)(=O)N1CCN(c2ccccc2NC(=O)c2ccc3ccccc3c2)CC1`, the “hERG current change (%, negative = inhibition) at 10uM” value is on record as -8.76%.

For the compound `O=C(C1=C[C@H](c2ccc3c(c2)OCO3)C[C@H](OCCCCO)O1)N1CCN(Cc2ccccc2)CC1`, the “hERG current change (%, negative = inhibition) at 10uM” value is -62.8%.

For `CC(C)CC1NC(=O)N(Cc2nc3ccccc3s2)C1=O` (centres unmarked), the “hERG current change (%, negative = inhibition) at 10uM” value was -32.5%.

With `CS/C(N)=N/S(=O)(=O)c1ccc(NC(C)=O)cc1`, the “hERG current change (%, negative = inhibition) at 10uM” value is recorded as 17.6%.

Consider `Cc1ccc(CNC(=O)CCC2CCCN(Cc3cccc4c3OCO4)C2)o1` (centres unmarked), for which the “hERG current change (%, negative = inhibition) at 10uM” value is recorded as -63.2%.

For `COc1ccc(OC)c(Nc2cc(C)nc3ccc(C)cc23)c1`, the “hERG current change (%, negative = inhibition) at 10uM” value is -68.6%.

On to `COC(=O)c1cc2ccsc2n1Cc1nc(-c2ccc(Cl)cc2)oc1C`, for which the “hERG current change (%, negative = inhibition) at 10uM” value was 7.33%.

On to `CCCCn1c2c(c(=O)n(C)c1=O)C(c1ccc(OC)cc1)N1CCCCCC1=N2` (centres unmarked), for which the “hERG current change (%, negative = inhibition) at 10uM” value is listed as -21.9%.
